# Assay results published in PubChem BioAssay.
# “And” between values parts separate entries of the source, which are not always exact repeats. Equal entries are not always repeated. For some of these results: Potency and affinity values are given separately. The source made the active and inactive calls. Cut-off read from the data, not from the text of the source, unless noted: active = parasite load remaining mostly below about 12% (no sharp cut-off); inactive = mostly above about 10%.
# Legend:
# [1] = blockers of polyQ-driven CASP3 activation – cell-based (AID 1583); details: polyglutamine-induced caspase-3 activation, cell assay; stronger effect = higher value;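 tested at 10 µM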
# [2] = yeast 75Q aggregation reduction – 75Q-TubU reporter (AID 1593); details: Yeast 75Q polyglutamine aggregation reporter
# [3] = restoration of touch response, mutant HTT neurons – whole organism, C. elegans mechanosensory neurons, N-terminal huntingtin (AID 1599); details: C. elegans polyQ-huntingtin mechanosensory neurons, stronger effect = higher value
# [4] = blockers of cytochrome c efflux from mitochondria – biochemical, purified mitochondria (AID 1603); details: stronger effect = lower value;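 note: mouse liver mitochondria challenged with calcium chloride; signal normalized to the plate average as 100%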
# [5] = polyglutamine aggregate formation blockers (AID 1604); details: polyglutamine-induced protein aggregation inhibition assay; stronger effect = higher value; tested at 2.5 µM
# [6] = glutamate transport activators, MN-1 cells, MN-1 cell line (AID 1612); details: MN-1 motor neuron cells, stronger effect = higher value;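 note: tested at 1 µM final; 0% = mean of DMSO vehicle wells on each plate; positive means more glutamate uptake than control and negative means less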
# [7] = GFP-Q80 aggregate reduction, neuronal-like cells, cell-based, NGF-treated PC12, GFPQ80 (AID 1614); details: PC12 NGF-treated GFP-polyQ80 inclusion reduction;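 note: lower means fewer inclusions and 0 means no inclusions at all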
# [8] = 75Q-TubH aggregate inhibition, S. cerevisiae, yeast (AID 1616); details: S. cerevisiae 75Q-TubH polyglutamine aggregation suppression; stronger effect = higher value
# [9] = compounds altering viability of human ES cells (AID 493140; call rule not given here;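 note: cells exposed to compounds for four days before counting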); details: human embryonic stem cell survival screen; stronger effect = higher value
# [10] = P. berghei load reduction in hepatocytes – cell-based, HepG2, luciferase luminescence, HepG2 viability, primary screen (AID 624349);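 note: 100% = mean of DMSO negative control wells on the same plate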; details: P. berghei liver stage in HepG2, luciferase luminescence, concentration not given here; parasite load remaining: stronger effect = lower value; viability: measured here: HepG2 viability without parasites
# [11] = biological target: 6-phosphogluconate dehydrogenase, decarboxylating (Homo sapiens) (UniProt P52209); experiment: inhibition of human phosphogluconate dehydrogenase – biochemical, recombinant enzyme, NADPH absorbance, primary screen (AID 1159550;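 active = at least 20% inhibition of 6-phosphogluconate dehydrogenase activity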); details: recombinant 6PGD, NADPH absorbance 341 nm; at 10 µM; stronger effect = higher value
# 6-phosphogluconate dehydrogenase, decarboxylating (Homo sapiens), sequence (P52209 whole entry, looked up): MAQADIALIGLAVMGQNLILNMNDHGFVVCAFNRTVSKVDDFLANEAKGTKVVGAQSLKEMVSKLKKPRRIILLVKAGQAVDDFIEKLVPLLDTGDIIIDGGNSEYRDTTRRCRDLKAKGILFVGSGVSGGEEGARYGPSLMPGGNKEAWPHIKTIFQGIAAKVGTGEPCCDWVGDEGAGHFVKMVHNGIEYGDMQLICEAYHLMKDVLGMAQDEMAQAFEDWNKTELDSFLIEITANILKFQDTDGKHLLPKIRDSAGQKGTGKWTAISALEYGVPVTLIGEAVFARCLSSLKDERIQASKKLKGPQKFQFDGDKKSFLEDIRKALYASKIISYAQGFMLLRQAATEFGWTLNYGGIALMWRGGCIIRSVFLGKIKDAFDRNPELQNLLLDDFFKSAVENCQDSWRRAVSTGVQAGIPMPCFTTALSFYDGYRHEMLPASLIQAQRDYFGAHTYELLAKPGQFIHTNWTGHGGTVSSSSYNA
# [12] = EMT-state selective cytotoxicity in co-culture – imaging, PC-3E GFP, TEM4-18 mCherry, primary screen (AID 1345086;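 active = compounds killing one labelled cell type while sparing the other, by normalised counts and ratio limits, not self-fluorescent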;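 for all read-outs here: cells exposed to compound for 72 h before imaging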;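 for red/green cell ratio (normalised): normalised mesenchymal count divided by normalised epithelial count so high means epithelial killing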); details: PC-3E GFP / TEM4-18 mCherry co-culture, imaging cell counts, at 1 µM; for red/green cell ratio (normalised): actives lie on both sides, counts scaled to control wells, 1 = unselective
# [13] = viability loss with induced miR-34 in A549 – imaging, A549 dox-inducible miR-34, nuclei and caspase counts, primary screen (AID 1347080;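 active = compounds whose cell count with miR-34 switched on is under 0.7 times the count with it off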); details: A549 miR-34 inducible, Hoechst nuclei count, 48 h
# [14] = biological target: Mitogen-activated protein kinase 7 (Homo sapiens) (UniProt Q13164); experiment: Gal4-ERK5 driven luciferase induction – cell-based, HTS, primary screen (AID 1508626;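 active = luciferase signal above three times the same-plate solvent-only control wells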;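 note: luciferase driven by Gal4-ERK5 fusion binding five Gal4 sites before minimal TATA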); details: HeLa Gal4-ERK5 transactivation, 18 h, at 5 µM, stronger effect = higher value
# Mitogen-activated protein kinase 7 (Homo sapiens), sequence (Q13164 whole entry, looked up, the tested form may be a part): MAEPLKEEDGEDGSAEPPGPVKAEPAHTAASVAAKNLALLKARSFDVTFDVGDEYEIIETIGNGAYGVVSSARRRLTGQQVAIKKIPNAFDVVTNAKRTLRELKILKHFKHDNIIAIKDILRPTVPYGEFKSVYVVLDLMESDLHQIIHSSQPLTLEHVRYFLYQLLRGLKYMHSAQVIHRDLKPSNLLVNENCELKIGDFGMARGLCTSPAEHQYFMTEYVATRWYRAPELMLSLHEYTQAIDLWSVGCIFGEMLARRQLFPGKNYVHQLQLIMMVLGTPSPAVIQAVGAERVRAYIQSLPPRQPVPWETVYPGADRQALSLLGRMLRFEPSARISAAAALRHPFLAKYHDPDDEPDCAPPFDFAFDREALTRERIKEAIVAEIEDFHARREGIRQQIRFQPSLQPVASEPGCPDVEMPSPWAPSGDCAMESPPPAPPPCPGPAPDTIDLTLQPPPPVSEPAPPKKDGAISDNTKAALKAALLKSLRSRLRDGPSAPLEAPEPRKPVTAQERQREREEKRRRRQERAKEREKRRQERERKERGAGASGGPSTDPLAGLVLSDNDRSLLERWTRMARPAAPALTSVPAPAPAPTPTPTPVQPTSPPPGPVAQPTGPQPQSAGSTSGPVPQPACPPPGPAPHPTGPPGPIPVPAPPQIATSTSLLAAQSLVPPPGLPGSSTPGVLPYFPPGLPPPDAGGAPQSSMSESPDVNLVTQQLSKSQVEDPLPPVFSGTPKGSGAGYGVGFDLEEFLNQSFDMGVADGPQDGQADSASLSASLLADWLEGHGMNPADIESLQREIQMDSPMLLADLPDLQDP
# [15] = biological target: NAD(+) hydrolase SARM1 (Homo sapiens) (UniProt Q6SZW1); experiment: blocking NAD cleavage by SARM1 SAM-TIR – cell lysate, NAD-Glo luminescence (AID 1508614;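 active = compound whose remaining NAD level is above about 45 nM, limit read from the data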;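 note: higher remaining NAD means stronger inhibition of SARM1 NADase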); details: SAM-TIR HEK293T lysate NADase, at 1 µM, stronger effect = higher value
# NAD(+) hydrolase SARM1 (Homo sapiens), sequence (Q6SZW1 whole entry, looked up): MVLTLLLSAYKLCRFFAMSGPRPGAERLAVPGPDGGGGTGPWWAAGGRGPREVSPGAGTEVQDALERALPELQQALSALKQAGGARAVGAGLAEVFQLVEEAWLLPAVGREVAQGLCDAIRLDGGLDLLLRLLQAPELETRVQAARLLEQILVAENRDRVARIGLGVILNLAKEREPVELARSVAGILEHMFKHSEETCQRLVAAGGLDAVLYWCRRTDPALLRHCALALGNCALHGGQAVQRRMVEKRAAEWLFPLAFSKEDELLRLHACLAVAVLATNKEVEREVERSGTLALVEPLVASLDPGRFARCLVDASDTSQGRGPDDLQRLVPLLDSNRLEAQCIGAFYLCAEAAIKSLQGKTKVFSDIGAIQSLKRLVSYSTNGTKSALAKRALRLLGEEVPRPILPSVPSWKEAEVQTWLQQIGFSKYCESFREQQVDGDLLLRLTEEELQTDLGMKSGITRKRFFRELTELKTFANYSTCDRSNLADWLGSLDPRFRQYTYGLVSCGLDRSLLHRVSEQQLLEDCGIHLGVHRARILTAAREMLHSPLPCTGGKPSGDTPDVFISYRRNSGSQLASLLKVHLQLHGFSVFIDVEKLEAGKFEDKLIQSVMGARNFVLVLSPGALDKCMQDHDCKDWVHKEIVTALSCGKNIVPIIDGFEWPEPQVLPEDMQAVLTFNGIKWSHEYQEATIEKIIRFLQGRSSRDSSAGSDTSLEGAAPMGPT
# [16] = MELAS cybrid and Rieske KO viability enhancers – cell-based, MELAS cybrids, Rieske KO mouse fibroblasts, CellTiter-Glo, primary screen (AID 1508586;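 active = mean z-score across replicates of 1.96 or higher in either the MELAS or the Rieske mutant cell line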;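 note: z relative to plate mean and SD of compound and empty wells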); details: low glucose
# [17] = galactose survival enhancers in mitochondrial complex I cybrids – cell-based, galactose medium, ATP luminescence, primary screen (AID 1645843;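 active = z-score of at least 1.8 in each of two replicates, scored against plate mean and spread of sample wells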;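 note: positive z means more ATP and so rescue of galactose-driven cybrid death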); details: complex I mutant cybrid cells, 72 h, stronger effect = higher value
# [18] = measured here: epithelial PC-3E GFP cell survival
# [19] = measured here: mesenchymal TEM4-18 mCherry cell survival
# [20] = stronger effect = lower value, cell number ratio, induced over uninduced
# [21] = measured here: relative caspase fold change +Dox/-Dox
# [22] = measured here: total cells with miR-34 induction, stronger effect = lower value
# [23] = measured here: total cells without miR-34 induction
structure (smiles),measurement,setting,value
COc1ccc([C@@H]2CC(=O)c3c(O)cc(O)cc3O2)cc1O,inhibition,[1],11%
same,score,[2],0.56
same,rescue above control,[3],6.5
same,cytochrome c release ratio,[4],0.93
same,inhibition of aggregation,[5],17%
same,glutamate uptake change,[6],0%
same,inclusion score,[7],2
same,aggregation suppression score,[8],0.264
same,survival,[9],17.8 (inactive)
same,parasite load remaining,[10],25.2% (inactive) and 110% (inactive)
same,viability,[10],46.9% and 88%
same,inhibition,[11],4.68% (inactive)
same,red/green cell ratio (normalised),[12],0.91 (inactive)
same,normalised cell number,[12]; [18],1.28
same,normalised cell number,[12]; [19],1.16
same,fold change,[13]; [20],0.922 (inactive) and 1.13 (inactive)
same,fold change,[13]; [21],1.33 and 0.691
same,cell count,[13]; [22],8710 and 6120
same,cell count,[13]; [23],9450 and 5440
same,luciferase signal,[14],48 AU (inactive)
CC(=C(CCOP(=O)(O)O)SC(=O)c1ccccc1)N(C=O)Cc1cnc(C)nc1N,inhibition,[1],9.82%
same,score,[2],1.37
same,rescue above control,[3],3.18
same,cytochrome c release ratio,[4],0.86
same,inhibition of aggregation,[5],39.4%
same,glutamate uptake change,[6],18.4%
same,inclusion score,[7],2
same,aggregation suppression score,[8],0.998
same,inhibition,[11],-10.8% (inactive)
same,red/green cell ratio (normalised),[12],0.95 (inactive)
same,normalised cell number,[12]; [18],1.05
same,normalised cell number,[12]; [19],1
same,remaining NAD,[15],10 nM (inactive)
COc1cc2ccc(=O)oc2cc1O,inhibition,[1],-26.2%
same,score,[2],1.15
same,rescue above control,[3],11.4
same,cytochrome c release ratio,[4],0.77
same,inhibition of aggregation,[5],0%
same,glutamate uptake change,[6],13.8%
same,inclusion score,[7],2
same,aggregation suppression score,[8],1.62
same,survival,[9],12.4 (inactive)
same,parasite load remaining,[10],104% (inactive) and 103% (inactive)
same,viability,[10],106% and 66.2%
same,inhibition,[11],-1.14% (inactive)
same,red/green cell ratio (normalised),[12],1.11 (inactive)
same,normalised cell number,[12]; [18],0.86
same,normalised cell number,[12]; [19],0.96
same,fold change,[13]; [20],0.946 (inactive)
same,fold change,[13]; [21],1.18
same,cell count,[13]; [22],8620
same,cell count,[13]; [23],9110
same,luciferase signal,[14],40 AU (inactive)
O=C1NS(=O)(=O)c2ccccc21,inhibition,[1],13.8%
same,score,[2],0.92
same,rescue above control,[3],-8.57
same,cytochrome c release ratio,[4],0.95
same,inhibition of aggregation,[5],78.3%
same,glutamate uptake change,[6],6.02%
same,inclusion score,[7],2
same,aggregation suppression score,[8],1.22
same,parasite load remaining,[10],95.1% (inactive) and 37.4% (inactive)
same,viability,[10],71.8% and 92.3%
same,inhibition,[11],10.4% (inactive)
same,red/green cell ratio (normalised),[12],1.14 (inactive)
same,normalised cell number,[12]; [18],1.03
same,normalised cell number,[12]; [19],1.17
same,remaining NAD,[15],10 nM (inactive)
same,luciferase signal,[14],40 AU (inactive)
CCCCN1CCCCC1C(=O)Nc1c(C)cccc1C (centres undefined),inhibition,[1],17%
same,score,[2],1.42
same,rescue above control,[3],-7.52
same,cytochrome c release ratio,[4],0.81
same,inhibition of aggregation,[5],-27.4%
same,glutamate uptake change,[6],1.83%
same,inclusion score,[7],2
same,aggregation suppression score,[8],1.3
same,survival,[9],10.1 (inactive)
same,inhibition,[11],3.83% (inactive)
same,red/green cell ratio (normalised),[12],1.17 (inactive)
same,normalised cell number,[12]; [18],1.13
same,normalised cell number,[12]; [19],1.33
same,z-score,"[16]; MELAS cybrid survival, CellTiter-Glo 48 h, stronger effect = higher value",-0.429 (inactive) and 0.622 (inactive) and -0.162 (inactive)
same,z-score,"[16]; Rieske KO mouse fibroblast survival, CellTiter-Glo 72 h",-0.124 and 0.613 and -0.528
same,remaining NAD,[15],10 nM (inactive)
same,luciferase signal,[14],68 AU (inactive)
same,z-score,[17],0.545 (inactive)
CC1(C)S[C@@H]2C(N3C(=O)[C@@H](c4ccccc4)NC3(C)C)C(=O)N2[C@H]1C(=O)O (some centres undefined),inhibition,[1],4.02%
same,score,[2],1.26
same,rescue above control,[3],-1.6
same,cytochrome c release ratio,[4],0.9
same,inhibition of aggregation,[5],49.2%
same,glutamate uptake change,[6],4.63%
same,inclusion score,[7],2
same,aggregation suppression score,[8],1.31
same,parasite load remaining,[10],110% (inactive) and 71.1% (inactive)
same,viability,[10],76.4% and 94.5%
same,inhibition,[11],-0.481% (inactive)
same,red/green cell ratio (normalised),[12],1.14 (inactive)
same,normalised cell number,[12]; [18],0.94
same,normalised cell number,[12]; [19],1.08
same,fold change,[13]; [20],0.886 (inactive)
same,fold change,[13]; [21],0.799
same,cell count,[13]; [22],11200
same,cell count,[13]; [23],12600
CC1=C(/C=C/C(C)=C/C=C/C(C)=C/CO)C(C)(C)CCC1,inhibition,[1],25.6%
same,score,[2],-0.82
same,rescue above control,[3],28.1
same,cytochrome c release ratio,[4],1.19
same,inhibition of aggregation,[5],88.9%
same,glutamate uptake change,[6],-6.81%
same,aggregation suppression score,[8],0.11
same,parasite load remaining,[10],115% (inactive) and 48.9% (inactive)
same,viability,[10],69.5% and 99.6%
same,inhibition,[11],-7.77% (inactive)
same,red/green cell ratio (normalised),[12],1.32 (inactive)
same,normalised cell number,[12]; [18],0.9
same,normalised cell number,[12]; [19],1.18
same,fold change,[13]; [20],0.915 (inactive)
same,fold change,[13]; [21],2.67
same,cell count,[13]; [22],11800
same,cell count,[13]; [23],12800
same,remaining NAD,[15],10 nM (inactive)
same,luciferase signal,[14],48 AU (inactive)
